Measured values as given in PubChem BioAssay AID1159580 (chemical genetic matrix, 2015).
Among all 5,500 compounds or so, about 2,000 (36%) were called active. Inconclusive results (about 18%) are left out. No stated cut-off is given here; in the data, active means normalized growth mostly below about 0.91 (no sharp cut-off); inconclusive means no clear call, values can overlap the other calls; inactive means mostly above about 0.92. Some of the results follow.

Test: chemical genetic growth profiling, strain panel (AID 1159580);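 further: tested at 20 µM; growth read once vehicle control cultures reached saturation at 30 °C; 1 = growth at the plate median or of vehicle wells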
Settings: S. cerevisiae deletion strains, growth OD

Measured: normalized growth

CC(O)(P(=O)(O)O)P(=O)(O)O
inactive: locus YAL021C, strain ccr4, stronger effect = lower value 1.03 | locus YAL026C, strain drs2, stronger effect = lower value 0.993 | locus YAL030W, strain snc1, stronger effect = lower value 0.993 | locus YBL061C, strain skt5, stronger effect = lower value 0.993 | locus YBR009C, strain hhf1, stronger effect = lower value 0.976 | locus YBR023C, strain chs3, stronger effect = lower value 0.99 | locus YBR171W, strain sec66, stronger effect = lower value 0.992 | locus YBR231C, strain swc5, stronger effect = lower value 0.992 | locus YBR279W, strain paf1, stronger effect = lower value 0.997 | locus YCL011C, strain gbp2, stronger effect = lower value 0.99 | locus YCL016C, strain dcc1, stronger effect = lower value 0.988 | locus YCL061C, strain MRC1, stronger effect = lower value 1 | locus YCL069W, strain vba3, stronger effect = lower value 0.992 | locus YCR088W, strain abp1, stronger effect = lower value 0.989 | locus YDL005C, strain med2, stronger effect = lower value 1 | locus YDL040C, strain nat1, stronger effect = lower value 0.997 | locus YDR001C, strain nth1, stronger effect = lower value 0.988 | locus YDR069C, strain doa4, stronger effect = lower value 0.978 | locus YDR137W, strain rgp1, stronger effect = lower value 1 | locus YDR159W, strain sac3, stronger effect = lower value 0.955 | locus YDR195W, strain ref2 0.93 | locus YDR297W, strain sur2, stronger effect = lower value 0.993 | locus YDR334W, strain swr1, stronger effect = lower value 0.987 | locus YDR335W, strain msn5, stronger effect = lower value 0.991 | locus YDR392W, strain spt3, stronger effect = lower value 0.868 | locus YEL003W, strain gim4, stronger effect = lower value 0.982 | locus YEL037C, strain rad23, stronger effect = lower value 0.985 | locus YEL061C, strain CIN8 (second series), stronger effect = lower value 0.982 | locus YER015W, strain faa2, stronger effect = lower value 0.999 | locus YER016W, strain bim1, stronger effect = lower value 0.979 | locus YER111C, strain swi4, stronger effect = lower value 0.989 | locus YER155C, strain BEM2 (second series), stronger effect = lower value 0.969 | locus YFR010W, strain ubp6, stronger effect = lower value 0.993 | locus YGL167C, strain pmr1, stronger effect = lower value 0.982 | locus YGL173C, strain kem1, stronger effect = lower value 0.987 | locus YGL227W, strain vid30, stronger effect = lower value 0.993 | locus YGL240W, strain doc1, stronger effect = lower value 0.982 | locus YGL253W, strain hxk2, stronger effect = lower value 0.984 | locus YHR013C, strain ard1, stronger effect = lower value 0.954 | locus YHR027C, strain rpn1, stronger effect = lower value 0.996 | locus YHR030C, strain SLT2, stronger effect = lower value 0.958 | locus YHR079C, strain IRE1, stronger effect = lower value 0.961 | locus YHR142W, strain chs7, stronger effect = lower value 0.998 | locus YJL092W, strain hpr5, stronger effect = lower value 0.987 | locus YJL095W, strain BCK1 (second series), stronger effect = lower value 0.994 | locus YJL095W, strain BCK1, stronger effect = lower value 0.995 | locus YJL115W, strain asf1, stronger effect = lower value 0.986 | locus YJL129C, strain trk1, stronger effect = lower value 0.989 | locus YJL154C, strain vps35, stronger effect = lower value 0.986 | locus YJL164C, strain tpk1, stronger effect = lower value 1 | locus YJL166W, strain qcr8, stronger effect = lower value 0.996 | locus YJL187C, strain SWE1, stronger effect = lower value 1 | locus YJR066W, strain TOR1, stronger effect = lower value 0.93 | locus YKL160W, strain elf1, stronger effect = lower value 1.03 | locus YKR026C, strain gcn3, stronger effect = lower value 0.993 | locus YKR091W, strain srl3, stronger effect = lower value 0.995 | locus YLL001W, strain dnm1, stronger effect = lower value 0.98 | locus YLL026W, stronger effect = lower value 0.996 | locus YLL041C, strain sdh2, stronger effect = lower value 0.994 | locus YLR027C, strain aat2, stronger effect = lower value 0.999 | locus YLR113W, strain HOG1, stronger effect = lower value 0.976 | locus YLR221C, strain rsa3, stronger effect = lower value 1.02 | locus YLR258W, strain gsy2, stronger effect = lower value 0.982 | locus YLR262C, strain YPT6 (second series), stronger effect = lower value 1 | locus YLR320W, strain mms22, stronger effect = lower value 0.983 | locus YLR342W, strain FKS1, stronger effect = lower value 1 | locus YLR357W, strain rsc2, stronger effect = lower value 0.981 | locus YLR370C, strain arc18, stronger effect = lower value 0.996 | locus YLR384C, strain iki3, stronger effect = lower value 0.995 | locus YML120C, strain ndi1, stronger effect = lower value 1.01 | locus YMR058W, strain fet3, stronger effect = lower value 0.998 | locus YMR125W, strain sto1, stronger effect = lower value 0.979 | locus YMR129W, stronger effect = lower value 0.994 | locus YMR205C, strain PFK2, stronger effect = lower value 0.967 | locus YMR231W, strain pep5, stronger effect = lower value 0.993 | locus YNL071W, strain lat1, stronger effect = lower value 0.993 | locus YNL183C, strain NPR1, stronger effect = lower value 0.929 | locus YNL209W, strain ssb2, stronger effect = lower value 0.994 | locus YNL248C, strain rpa49, stronger effect = lower value 1.01 | locus YNL322C, strain KRE1 (second series), stronger effect = lower value 1 | locus YNR049C, strain mso1, stronger effect = lower value 0.985 | locus YOR001W, strain rrp6, stronger effect = lower value 1.02 | locus YOR070C, strain gyp1, stronger effect = lower value 0.992 | locus YOR080W, strain dia2, stronger effect = lower value 0.997 | locus YOR083W, strain WHI5, stronger effect = lower value 1.03 | locus YOR106W, strain vam3, stronger effect = lower value 1.02 | locus YOR231W, strain MKK1, stronger effect = lower value 0.972 | locus YOR265W, strain rbl2, stronger effect = lower value 0.989 | locus YOR270C, strain vph1, stronger effect = lower value 0.99 | locus YOR290C, strain snf2, stronger effect = lower value 0.916 | locus YPL051W, strain arl3, stronger effect = lower value 1.01 | locus YPL078C, strain atp4, stronger effect = lower value 1.01 | locus YPL106C, strain sse1, stronger effect = lower value 0.985 | locus YPL240C, strain hsp82, stronger effect = lower value 0.983 | locus YPL256C, strain CLN2, stronger effect = lower value 0.921
